Source: PubChem BioAssay
A selection: hits, their analogues and other compounds. The true share with any hit is near 1.3%.
p53 reactivator = qHTS assay for re-activators of p53 using a Luc reporter | AID 504706, 2011 | H1299 p53-A138V BP100-luciferase reporter, luminescence, 24 h | actives 0.063% (n = 320,000) | Potency, µM (titrated, usually from 92.2 µM), without a hit: top-dose activity change, positive = activation, usual class: activators; also: potency is read from the fitted curve at half-maximal effect; % of control where 0% means no effect; nearly all actives have a fitted effect of over 45% in size
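H1299 (p53-null), stable ts p53-A138V + BP100-Luc; 1000 cells/well, Opti-MEM/10% FBS; cpd 4 pt, 1:5; 24 h, 37 deg C, 5% CO2; detection reagent 10 min RT; luminescence.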
BRCA1 expr up = qHTS Assay to Identify Small Molecule Activators of BRCA1 Expression. MCF7-BRCA1-FFLuc reporter, luminescence, 48 h; response scale: scaled: vehicle 0%, 10 µM genistein 100%. actives 1.1% (n = 380,000). AID 624202, 2012. Potency, µM (doses to about 46.1 µM), without a hit: at the highest dose activation, actives largely listed as activators; also: potency is read from the fitted curve at half-maximal effect; nearly all actives have a fitted effect of over 80% in size
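48 h compound treatment of MCF7-BRCA1-FFLuc cells (phenol-red free MEM, 37 °C), then 15 min with luciferase substrate and luminescence imaging.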
TCR activator = Activators of T cell receptors: qHTS campaign | Potency, µM (series often up to 9.22 µM), without a hit: at the highest dose activation of IL-2 secretion, hits mostly activators | AID 504894, 2011 | primary human leukocytes, anti-CD3, IL-2 HTRF, 48 h | 330,000 tested, under 10 active; also: % of control where 0% means no effect
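Readout: HTRF IL-2, Eu-cryptate/d2 antibody pair, 320nm excitation, 665nm emission. Stimulus: a-CD3 beads, no co-stimulation. Cells: primary human leukocytes. Exposure: 48 hr with compound.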
Mito fusion act = qHTS Assay for Small Molecule Inhibitors of Mitochondrial Division or Activators of Mitochondrial Fusion. S. cerevisiae fusion-defective mutant growth rescue, CellTiterGlo 48 h. Potency, µM (highest dose often 46.1 µM), for inactives: at the top dose growth rescue (activation), most hits filed as activators. actives 0.23% (n = 320,000). AID 485298, 2010; also: potency is read from the fitted curve at half-maximal effect; % of control where 0% means no effect; nearly all actives have a fitted effect of over 45% in size
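Yeast fusion mutant, YPEG (non-fermentable carbon), compound, 48 h at 37C non-permissive; CellTiterGlo added, 10 min RT, luminescence read. Rescued growth = division inhibition.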
IL-2 act = qHTS of IL-2 Activators; activation, % (series mostly up to about 46 µM); IL-2 activation reporter assay, cell-based qHTS; stimulated with anti-CD3/CD4/CD28 beads; in transgenic mouse T cells; AID 652025, 2013; actives 0.065% (n = 360,000); in the data active = activation above about 50%; also: 0% is about no effect
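Readout: EGFP and DsRed signals by fluorescent plate cytometry. Unstimulated transgenic mouse T cells received compound 60 min before antibody-bead stimulation, then incubated 18 h at 37 degrees C.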
* hit, by the source's call; [ ] = dose if it differs, or a comment. Unless noted, calls follow the shape of the dose curve; as a rule, active = well fitted curve in the direction sought with a large enough effect; inconclusive = small, poorly fitted or top-dose-only effect, or another doubt; inactive = no such curve, though single readings can be large; an effect the other way counts as inactive or inconclusive.

How did O=C(Nc1cc(F)ccc1F)c1cnn2c1NC(=C1CC1)C=C2C(F)F do in these assays?
BRCA1 expr up: -11%

How did COc1ccc(CCNC(=O)c2c(C)oc3ncn(CC(C)C)c(=O)c23)c(OC)c1 do in these assays?
BRCA1 expr up: 0%

Results for COc1ccccc1CNC(=O)CN1C(=O)COc2ccc(S(=O)(=O)N3CCC(C)CC3)cc21 ?
BRCA1 expr up: -20%

How did O=[N+]([O-])c1ccccc1N/N=C\c1ccccc1F do in these assays?
p53 reactivator: inconclusive; BRCA1 expr up: inconclusive; TCR activator: 0%; Mito fusion act: -4%; IL-2 act: -1

What do the screens show for `CCSc1ncc(Cl)c(C(=O)Nc2sc3c(c2C(=O)NCCOC)CCCC3)n1`?
BRCA1 expr up: 9%

How did c1ccc(CSc2n[nH]c(-c3ccco3)n2)cc1 do in these assays?
p53 reactivator: inconclusive; BRCA1 expr up: 11µM*; Mito fusion act: -1%; IL-2 act: -3

What do the screens show for `Cn1c(CCNC(=O)c2ccco2)nc2cc(NC(=O)c3ccccc3Cl)ccc21`?
p53 reactivator: 9%; BRCA1 expr up: 8.9µM*; TCR activator: -6%; Mito fusion act: -4%; IL-2 act: 3

How did O=C(NCCc1ccccc1)/C(=N\O)c1ccccc1 do in these assays?
p53 reactivator: inconclusive; BRCA1 expr up: 1.3µM*; TCR activator: -1%; Mito fusion act: 4%; IL-2 act: -1

What do the screens show for `Fc1cccc2sc(N3CCCCC3)nc12`?
p53 reactivator: inconclusive; BRCA1 expr up: 13µM*; TCR activator: 11%; Mito fusion act: 1%; IL-2 act: 0

What do the screens show for `Cc1csc(NC(=O)c2cc3ccccc3o2)n1`?
p53 reactivator: inconclusive; BRCA1 expr up: 57%; TCR activator: 8%; Mito fusion act: 8%; IL-2 act: 0

What do the screens show for `Cc1ccc(S(=O)(=O)c2cn(CC(=O)Nc3ccc4c(c3)OCO4)c3ccc(F)cc3c2=O)cc1`?
BRCA1 expr up: -27%

Results for CC1CCc2c(sc(/N=C/N(C)C)c2C#N)C1 (stereo not given) ?
p53 reactivator: 16%; BRCA1 expr up: 13µM*; Mito fusion act: 9%; IL-2 act: -1

How did O=C(c1cc(-c2ccccc2O)on1)N1CCc2ccccc2C1 do in these assays?
p53 reactivator: inconclusive; BRCA1 expr up: 10µM*; TCR activator: -3%; Mito fusion act: 1%; IL-2 act: -1

What do the screens show for `CC(C)=CNNC(=O)c1ccc(O)cc1`?
BRCA1 expr up: 25%

How did CCOc1ccc(NC(=O)c2ccco2)c([N+](=O)[O-])c1 do in these assays?
p53 reactivator: 4.5µM*; BRCA1 expr up: inconclusive; TCR activator: 8%[46.1 µM]; Mito fusion act: -3%; IL-2 act: 0

How did COc1cccc(/C=C/C(=O)OCC(=O)c2ccccc2)c1OC do in these assays?
p53 reactivator: inconclusive; BRCA1 expr up: 11µM*; TCR activator: -3%; IL-2 act: 1

What do the screens show for `Cc1ccc2cc(CN(Cc3ccco3)C(=O)NCc3ccccc3)c(=O)[nH]c2c1C`?
p53 reactivator: -6%; BRCA1 expr up: -27%; TCR activator: 4%; Mito fusion act: 10%; IL-2 act: -1

What do the screens show for `O=C(C[n+]1ccccc1Br)c1ccc2c(c1)CCCC2`?
BRCA1 expr up: 21%
